Data from PubChem BioAssay (NCI).
The panel holds about 83,000 compounds, 20% with a hit somewhere; the sample as a whole holds those more often.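 Method: cells in 96-well plates; compound added at one concentration; 48 h incubation; percent growth measured; values under 10 scored active.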 Calls of active or inactive are those of the source.

Columns and labels:
Assay in all cases: NCI-60 one-dose screen, 48 h (100 = growth as untreated, 0 = no growth, -100 = all killed)
Details in all cases: 10 µM unless noted
HCT-15 colon = tested on: HCT-15 colon
HT29 colon = tested on: HT29 colon
SNB-75 CNS = tested on: SNB-75 CNS
SNB-19 CNS = tested on: SNB-19 CNS
PC-3 prostate = tested on: PC-3 prostate
SK-MEL-5 melanoma = tested on: SK-MEL-5 melanoma
UACC-62 melanoma = tested on: UACC-62 melanoma
LOX IMVI melanoma = tested on: LOX IMVI melanoma
SK-MEL-28 melanoma = tested on: SK-MEL-28 melanoma
SK-MEL-2 melanoma = tested on: SK-MEL-2 melanoma
SN12C renal = tested on: SN12C renal
UO-31 renal = tested on: UO-31 renal
TK-10 renal = tested on: TK-10 renal
ACHN renal = tested on: ACHN renal
CAKI-1 renal = tested on: CAKI-1 renal
A498 renal = tested on: A498 renal
CCRF-CEM leukemia = tested on: CCRF-CEM leukemia
U251 CNS = tested on: U251 CNS
EKVX NSCLC = tested on: EKVX NSCLC
MOLT-4 leukemia = tested on: MOLT-4 leukemia

Measured: growth

Cn1c(=O)c(S(=O)(=O)c2ccccc2)cc2ccc3c(cnn3-c3ccc(Cl)cc3)c21
inactive: HCT-15 colon 73% | HT29 colon 79.2% | SNB-75 CNS 38.9% | SNB-19 CNS 90.1% | PC-3 prostate 79.9% | SK-MEL-5 melanoma 84.6% | UACC-62 melanoma 89.1% | LOX IMVI melanoma 78.9% | SK-MEL-28 melanoma 84.6% | SK-MEL-2 melanoma 87.2% | SN12C renal 86.6% | UO-31 renal 52.2% | TK-10 renal 81.5% | ACHN renal 58.2% | CAKI-1 renal 82.8% | A498 renal 53.5% | CCRF-CEM leukemia 95.8%

O=C1CN2CCC1C/C2=C\c1ccnc2c(Cl)cccc12 (stereo not given)
inactive: HCT-15 colon 82.6% | HT29 colon 106% | SNB-75 CNS 85.5% | SNB-19 CNS 98.2% | U251 CNS 98.4% | SK-MEL-5 melanoma 108% | UACC-62 melanoma 90.5% | LOX IMVI melanoma 96% | SK-MEL-28 melanoma 127% | SK-MEL-2 melanoma 85.8% | EKVX NSCLC 95.7% | SN12C renal 94.3% | UO-31 renal 75.5% | TK-10 renal 127% | ACHN renal 91.2% | CAKI-1 renal 93.9% | A498 renal 159% | CCRF-CEM leukemia 96.8% | MOLT-4 leukemia 97.1%

COc1nc2c(cc1S(=O)(=O)c1ccccc1)CCc1c-2cnn1-c1ccccc1
inactive: HCT-15 colon 59.8% | HT29 colon 54.7% | SNB-75 CNS 65.8% | SNB-19 CNS 89.3% | PC-3 prostate 50.3% | SK-MEL-5 melanoma 86.6% | UACC-62 melanoma 69.4% | LOX IMVI melanoma 90% | SK-MEL-28 melanoma 82.9% | SK-MEL-2 melanoma 83.4% | SN12C renal 77.9% | TK-10 renal 67.9% | ACHN renal 71.1% | CAKI-1 renal 58.2% | A498 renal 54.6% | CCRF-CEM leukemia 68.6% | MOLT-4 leukemia 54.5%
active: UO-31 renal -65.3%

COc1ccc(C2CC(c3cc(OC)c(OC)c(OC)c3)=NN2c2ccc(S(N)(=O)=O)cc2)cc1 (stereo not given)
inactive: HCT-15 colon 66.8% | HT29 colon 59.3% | SNB-75 CNS 33.1% | SNB-19 CNS 74% | U251 CNS 53.2% | SK-MEL-5 melanoma 58.2% | LOX IMVI melanoma 52.9% | SK-MEL-28 melanoma 76.9% | SK-MEL-2 melanoma 83.2% | SN12C renal 73.7% | TK-10 renal 66.4% | ACHN renal 76.5% | CAKI-1 renal 67.3% | A498 renal 44.5% | CCRF-CEM leukemia 41.3%

Nc1nc(N)c(C=Nc2ccc(Br)cc2)c(Nc2ccc(Br)cc2)n1
inactive: HCT-15 colon 88.5% | HT29 colon 101% | SNB-75 CNS 91.3% | SNB-19 CNS 99.8% | U251 CNS 95.1% | SK-MEL-5 melanoma 108% | UACC-62 melanoma 87% | LOX IMVI melanoma 81% | SK-MEL-28 melanoma 106% | SK-MEL-2 melanoma 108% | EKVX NSCLC 86.4% | SN12C renal 99.2% | UO-31 renal 75.2% | TK-10 renal 127% | ACHN renal 73.3% | CAKI-1 renal 69.2% | A498 renal 83.1% | CCRF-CEM leukemia 81.1% | MOLT-4 leukemia 64.7%

CSc1nnc(-c2sc3nnc(-c4ccccc4)c(-c4ccccc4)c3c2O)o1
inactive: HCT-15 colon 54.6% | HT29 colon 107% | SNB-75 CNS 78.4% | SNB-19 CNS 66.4% | U251 CNS 62.9% | SK-MEL-5 melanoma 83.5% | UACC-62 melanoma 58.9% | SK-MEL-28 melanoma 85.5% | SK-MEL-2 melanoma 102% | EKVX NSCLC 77.5% | SN12C renal 75.7% | TK-10 renal 100% | ACHN renal 83.6% | CAKI-1 renal 43.5% | CCRF-CEM leukemia 47.4% | MOLT-4 leukemia 61.8%

Cc1ccc(-c2c3c(N)c4c(nc3nc3c2c(C)nn3-c2ccccc2)CCCC4)cc1
inactive: HCT-15 colon 99.3% | HT29 colon 95.4% | SNB-75 CNS 97.2% | SNB-19 CNS 108% | PC-3 prostate 90.9% | SK-MEL-5 melanoma 104% | UACC-62 melanoma 106% | LOX IMVI melanoma 93.9% | SK-MEL-28 melanoma 99.8% | SK-MEL-2 melanoma 96% | SN12C renal 99.8% | UO-31 renal 88% | TK-10 renal 102% | ACHN renal 97.7% | CAKI-1 renal 93.2% | A498 renal 92.2% | CCRF-CEM leukemia 82.7% | MOLT-4 leukemia 92.6%

COc1ccccc1/C=C/C(=O)/C=C/c1ccccc1O
inactive: SNB-75 CNS 31.3% | SNB-19 CNS 31.8% | SK-MEL-5 melanoma 63.7% | SK-MEL-2 melanoma 72.5% | EKVX NSCLC 46.2% | A498 renal 108%
active: HCT-15 colon -17.7% | HT29 colon -41.8% | U251 CNS -78.9% | UACC-62 melanoma -58.9% | LOX IMVI melanoma -67.7% | SK-MEL-28 melanoma -86.9% | SN12C renal -18.7% | UO-31 renal -83.4% | TK-10 renal -0.117% | ACHN renal -81.1% | CAKI-1 renal -62.5% | CCRF-CEM leukemia -44.1%

COc1ccc(NC(=O)COc2ccccc2)c(C(N)=O)c1
active: HT29 colon 6.77% | U251 CNS 9.36% | A498 renal 9.39% | CCRF-CEM leukemia 6.03%
inactive: HCT-15 colon 28.8% | SNB-75 CNS 11.5% | SNB-19 CNS 53.4% | PC-3 prostate 39.9% | UACC-62 melanoma 43% | SK-MEL-28 melanoma 62% | SK-MEL-2 melanoma 35.9% | SN12C renal 44.4% | UO-31 renal 57% | ACHN renal 55.7% | CAKI-1 renal 49%

FC(F)(F)c1ccc2c(c1)n1cnnc1c1nncn21
inactive: HCT-15 colon 111% | HT29 colon 107% | SNB-75 CNS 103% | SNB-19 CNS 107% | PC-3 prostate 98.3% | SK-MEL-5 melanoma 98.7% | UACC-62 melanoma 110% | LOX IMVI melanoma 108% | SK-MEL-28 melanoma 115% | SK-MEL-2 melanoma 112% | EKVX NSCLC 94.4% | SN12C renal 106% | UO-31 renal 87.6% | TK-10 renal 100% | ACHN renal 112% | CAKI-1 renal 97% | A498 renal 94.7% | MOLT-4 leukemia 96.4%

C[C@H]1C(=O)C23CCC1C[C@@]21O[C@@H]2C(C)(C)C=CC(=O)C23COC1=O
inactive: HCT-15 colon 109% | HT29 colon 110% | SNB-75 CNS 83.6% | SNB-19 CNS 100% | U251 CNS 105% | SK-MEL-5 melanoma 103% | LOX IMVI melanoma 93.7% | SK-MEL-28 melanoma 111% | SK-MEL-2 melanoma 104% | SN12C renal 103% | UO-31 renal 81.5% | TK-10 renal 98.9% | ACHN renal 104% | CAKI-1 renal 101% | A498 renal 92% | CCRF-CEM leukemia 71.7% | MOLT-4 leukemia 102%

Cc1cc(=O)c2c(C)ccc(C)c2[nH]1
inactive: HCT-15 colon 101% | HT29 colon 111% | SNB-75 CNS 101% | SNB-19 CNS 99.8% | U251 CNS 100% | SK-MEL-5 melanoma 110% | UACC-62 melanoma 96.4% | LOX IMVI melanoma 97.7% | SK-MEL-28 melanoma 109% | SK-MEL-2 melanoma 104% | EKVX NSCLC 102% | SN12C renal 101% | UO-31 renal 86.8% | TK-10 renal 108% | ACHN renal 102% | CAKI-1 renal 108% | A498 renal 108% | CCRF-CEM leukemia 102% | MOLT-4 leukemia 100%

COc1nc2c(cc1S(=O)(=O)c1ccccc1)CCc1c-2cnn1-c1cccc(Cl)c1
active: UO-31 renal -15.6%
inactive: HCT-15 colon 71% | HT29 colon 54.9% | SNB-75 CNS 85.5% | SNB-19 CNS 98.2% | PC-3 prostate 64.4% | SK-MEL-5 melanoma 88% | UACC-62 melanoma 71.2% | LOX IMVI melanoma 93.9% | SK-MEL-28 melanoma 86.4% | SK-MEL-2 melanoma 88.9% | SN12C renal 77.4% | TK-10 renal 94.2% | ACHN renal 68.3% | CAKI-1 renal 63.5% | A498 renal 54.6% | CCRF-CEM leukemia 70.4% | MOLT-4 leukemia 66.1%

CCOc1ccc(/C=N\N2CCCCCC2)cc1OCC
inactive: HCT-15 colon 62.1% | HT29 colon 100% | SNB-75 CNS 85.2% | SNB-19 CNS 96.2% | U251 CNS 86% | SK-MEL-5 melanoma 83.1% | UACC-62 melanoma 75.1% | SK-MEL-28 melanoma 95.5% | SK-MEL-2 melanoma 103% | EKVX NSCLC 76.8% | SN12C renal 82.7% | TK-10 renal 97.7% | ACHN renal 88.7% | CAKI-1 renal 90.8% | CCRF-CEM leukemia 102% | MOLT-4 leukemia 106%

COc1cc(C2=NN(c3ccc(S(N)(=O)=O)cc3)C(c3ccc(Cl)cc3)C2)cc(OC)c1OC (stereo not given)
inactive: HCT-15 colon 43.1% | HT29 colon 32.1% | SNB-75 CNS 41.5% | SNB-19 CNS 56.5% | U251 CNS 23.9% | SK-MEL-5 melanoma 27.5% | LOX IMVI melanoma 42.5% | SK-MEL-28 melanoma 44.3% | SK-MEL-2 melanoma 66.9% | SN12C renal 51% | UO-31 renal 23.2% | TK-10 renal 45.9% | ACHN renal 46.5% | CAKI-1 renal 53.3% | A498 renal 35.4% | CCRF-CEM leukemia 20.7% | MOLT-4 leukemia 16.6%

O=C(CCCCCCC(=O)Nc1ccc2c(c1)/C(=C/c1ccc[nH]1)C(=O)N2)NO
active: HT29 colon 8.62% | U251 CNS -9.13% | SK-MEL-5 melanoma -75% | LOX IMVI melanoma -69.8% | UO-31 renal 6.77% | TK-10 renal 5.62% | ACHN renal 4.49% | CAKI-1 renal 2.67% | A498 renal -59.3% | CCRF-CEM leukemia 6.86% | MOLT-4 leukemia 4.16%
inactive: HCT-15 colon 41.5% | SNB-75 CNS 53% | SNB-19 CNS 16.3% | SK-MEL-28 melanoma 14.6% | SK-MEL-2 melanoma 37% | SN12C renal 12.2%

Cc1nc2cc(Nc3nc(Nc4ccc(F)cc4)nc(N4CCN(C)CC4)n3)ccc2n1Cc1ccccc1
inactive: SNB-19 CNS 44.2% | PC-3 prostate 19.7% | SK-MEL-5 melanoma 80.9% | SN12C renal 34.9% | CAKI-1 renal 18.6% | A498 renal 29.2%
active: HCT-15 colon -34.3% | HT29 colon -51.9% | SNB-75 CNS -20.4% | UACC-62 melanoma -65.4% | LOX IMVI melanoma -73.6% | SK-MEL-28 melanoma -67.4% | SK-MEL-2 melanoma -20.5% | UO-31 renal -29% | TK-10 renal -12.1% | ACHN renal 9.69% | CCRF-CEM leukemia -7.07%

Cc1nc2cc(Nc3nc(Nc4ccc(F)cc4)nc(N4CCCC4)n3)ccc2n1Cc1ccccc1
inactive: SNB-19 CNS 33.6% | ACHN renal 11.5%
active: HCT-15 colon -33.4% | HT29 colon -76.1% | SNB-75 CNS -15.1% | U251 CNS -70.9% | SK-MEL-5 melanoma -53.4% | LOX IMVI melanoma -86% | SK-MEL-28 melanoma -10.6% | SK-MEL-2 melanoma -58% | SN12C renal -62.9% | UO-31 renal -68.7% | TK-10 renal -55.8% | CAKI-1 renal -14.4% | A498 renal -19.3% | CCRF-CEM leukemia -30.4%
